Measured values as given in PubChem BioAssay (NCI).
The panel holds about 83,000 compounds, 20% with a hit somewhere; the sample as a whole holds those more often.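 96-well plates, one dose, 48 hours. Percent growth reported; active if below 10.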 A number with no mark means an inactive call. Calls of active or inactive are those of the source.

Tests used:
Experiment in all cases: NCI-60 one-dose screen, 48 h (100 = growth as untreated, 0 = no growth, -100 = all killed)
Conditions in all cases: 10 µM unless noted
HCT-15 colon = system: HCT-15 colon
HT29 colon = system: HT29 colon
SNB-75 CNS = system: SNB-75 CNS
SNB-19 CNS = system: SNB-19 CNS
U251 CNS = system: U251 CNS
PC-3 prostate = system: PC-3 prostate
SK-MEL-5 melanoma = system: SK-MEL-5 melanoma
UACC-62 melanoma = system: UACC-62 melanoma
LOX IMVI melanoma = system: LOX IMVI melanoma
SK-MEL-28 melanoma = system: SK-MEL-28 melanoma
EKVX NSCLC = system: EKVX NSCLC
SN12C renal = system: SN12C renal
UO-31 renal = system: UO-31 renal
TK-10 renal = system: TK-10 renal
ACHN renal = system: ACHN renal
A498 renal = system: A498 renal
CCRF-CEM leukemia = system: CCRF-CEM leukemia
MOLT-4 leukemia = system: MOLT-4 leukemia
CAKI-1 renal = system: CAKI-1 renal
SK-MEL-2 melanoma = system: SK-MEL-2 melanoma

## N#Cc1cccc(CN2CCC3=C(C2)C(=O)N(Cc2ccc(Cl)cc2)C2=NCCCN23)c1
HCT-15 colon
  growth: 16.6%
HT29 colon
  growth: 28%
SNB-75 CNS
  growth: 68%
SNB-19 CNS
  growth: 21.8%
U251 CNS
  growth: 23.7%
PC-3 prostate
  growth: 24%
SK-MEL-5 melanoma
  growth: 8.1% (active)
UACC-62 melanoma
  growth: 25%
LOX IMVI melanoma
  growth: 43.8%
SK-MEL-28 melanoma
  growth: 44.8%
EKVX NSCLC
  growth: 29%
SN12C renal
  growth: 22.1%
UO-31 renal
  growth: 37.4%
TK-10 renal
  growth: 60.4%
ACHN renal
  growth: 38.4%
A498 renal
  growth: 15.4%
CCRF-CEM leukemia
  growth: 37.1%
MOLT-4 leukemia
  growth: 48.3%

## O=C(O)c1ccc(-n2cc(CNc3cc(F)c(F)c(F)c3)c(-c3cccc(F)c3)n2)cc1
HCT-15 colon
  growth: 46.8%
HT29 colon
  growth: 106%
SNB-75 CNS
  growth: 106%
SNB-19 CNS
  growth: 97.4%
U251 CNS
  growth: 93.3%
PC-3 prostate
  growth: 79.1%
SK-MEL-5 melanoma
  growth: 67.4%
UACC-62 melanoma
  growth: 58.2%
LOX IMVI melanoma
  growth: 104%
SK-MEL-28 melanoma
  growth: 83.2%
EKVX NSCLC
  growth: 65.5%
SN12C renal
  growth: 91.3%
UO-31 renal
  growth: 77%
TK-10 renal
  growth: 128%
ACHN renal
  growth: 77.4%
CCRF-CEM leukemia
  growth: 92.3%
MOLT-4 leukemia
  growth: 79.8%

## CC(C)(C)CC(C)(C)n1nnnc1C(Nc1nccs1)c1cc2cccc3ccc4cccc1c4c32 (centres undefined)
HCT-15 colon
  growth: 94.9%
HT29 colon
  growth: 104%
SNB-75 CNS
  growth: 91.5%
SNB-19 CNS
  growth: 89.9%
U251 CNS
  growth: 98.1%
PC-3 prostate
  growth: 96.9%
SK-MEL-5 melanoma
  growth: 100%
UACC-62 melanoma
  growth: 68.4%
LOX IMVI melanoma
  growth: 97%
SK-MEL-28 melanoma
  growth: 101%
EKVX NSCLC
  growth: 97.2%
SN12C renal
  growth: 99.4%
UO-31 renal
  growth: 87.9%
TK-10 renal
  growth: 108%
ACHN renal
  growth: 96.1%
CAKI-1 renal
  growth: 75.9%
CCRF-CEM leukemia
  growth: 106%
MOLT-4 leukemia
  growth: 121%

## C[C@@H]1C[C@H]2C(=O)O[C@@H](C)C(NC(=O)[C@H](Cc3cc(F)cc(F)c3)NC(=O)Nc3ccc(Cl)cc3F)C(=O)N3CCC[C@H]3C(=O)N3CCCC[C@H]3C(=O)N[C@@H](CO)C(=O)N2C1 (some centres undefined)
HCT-15 colon
  growth: 13.2%
HT29 colon
  growth: 35.3%
SNB-75 CNS
  growth: 30.8%
SNB-19 CNS
  growth: 28.1%
U251 CNS
  growth: 30%
PC-3 prostate
  growth: 15.5%
SK-MEL-5 melanoma
  growth: -2.76% (active)
UACC-62 melanoma
  growth: 29.5%
LOX IMVI melanoma
  growth: 29.5%
SK-MEL-28 melanoma
  growth: 43.9%
EKVX NSCLC
  growth: 30.9%
SN12C renal
  growth: 21.5%
UO-31 renal
  growth: 34.9%
TK-10 renal
  growth: 54.7%
ACHN renal
  growth: 31.9%
CAKI-1 renal
  growth: 17.5%
CCRF-CEM leukemia
  growth: 32.7%
MOLT-4 leukemia
  growth: 36.5%

## CCOC(=O)c1c(Nc2ccccc2)nn2c(-c3ccccc3)ccnc12
HCT-15 colon
  growth: 63.3%
HT29 colon
  growth: 84.4%
SNB-75 CNS
  growth: 67.1%
SNB-19 CNS
  growth: 98.3%
U251 CNS
  growth: 90.8%
PC-3 prostate
  growth: 92.8%
SK-MEL-5 melanoma
  growth: 78.5%
UACC-62 melanoma
  growth: 87.7%
LOX IMVI melanoma
  growth: 83%
SK-MEL-28 melanoma
  growth: 101%
EKVX NSCLC
  growth: 95.4%
SN12C renal
  growth: 90.5%
UO-31 renal
  growth: 85.5%
TK-10 renal
  growth: 111%
ACHN renal
  growth: 90.7%
CAKI-1 renal
  growth: 88.7%
CCRF-CEM leukemia
  growth: 9.59% (active)
MOLT-4 leukemia
  growth: 87.1%

## CC(O)c1cc2ccccc2c(=O)o1 (centres undefined)
HCT-15 colon
  growth: 103%
HT29 colon
  growth: 105%
SNB-75 CNS
  growth: 110%
SNB-19 CNS
  growth: 99.6%
U251 CNS
  growth: 103%
PC-3 prostate
  growth: 95.2%
SK-MEL-5 melanoma
  growth: 97%
UACC-62 melanoma
  growth: 97.9%
LOX IMVI melanoma
  growth: 97.3%
SK-MEL-28 melanoma
  growth: 101%
EKVX NSCLC
  growth: 102%
SN12C renal
  growth: 101%
UO-31 renal
  growth: 89.9%
TK-10 renal
  growth: 105%
ACHN renal
  growth: 102%
CAKI-1 renal
  growth: 91.5%
CCRF-CEM leukemia
  growth: 1.19% (active)
MOLT-4 leukemia
  growth: 107%

## COc1cc(Cn2cc3c(c2)-c2onc(CN4CCOCC4)c2CC3)cc(OC)c1OC
HCT-15 colon
  growth: 97.9%
HT29 colon
  growth: 104%
SNB-75 CNS
  growth: 117%
SNB-19 CNS
  growth: 97.2%
U251 CNS
  growth: 102%
PC-3 prostate
  growth: 91.6%
SK-MEL-5 melanoma
  growth: 74.9%
UACC-62 melanoma
  growth: 78.8%
LOX IMVI melanoma
  growth: 100%
SK-MEL-28 melanoma
  growth: 105%
SN12C renal
  growth: 95.5%
UO-31 renal
  growth: 78.7%
TK-10 renal
  growth: 107%
ACHN renal
  growth: 99.5%
CAKI-1 renal
  growth: 94.7%
CCRF-CEM leukemia
  growth: 96.9%
MOLT-4 leukemia
  growth: 98.3%

## Cc1cccc(/C=C/C(=O)Nc2ncc(Cc3cccc(C)c3)s2)c1
HCT-15 colon
  growth: 17.5%
HT29 colon
  growth: 2.82% (active)
SNB-75 CNS
  growth: 8.11% (active)
SNB-19 CNS
  growth: 47.2%
U251 CNS
  growth: 22.1%
PC-3 prostate
  growth: 13%
SK-MEL-5 melanoma
  growth: -19% (active)
UACC-62 melanoma
  growth: 14.8%
LOX IMVI melanoma
  growth: 23.3%
SK-MEL-28 melanoma
  growth: 49.8%
EKVX NSCLC
  growth: 36.8%
SN12C renal
  growth: 38.5%
UO-31 renal
  growth: 35.4%
TK-10 renal
  growth: 54.6%
ACHN renal
  growth: 42.1%
CAKI-1 renal
  growth: 25.3%
CCRF-CEM leukemia
  growth: 9.99% (active)
MOLT-4 leukemia
  growth: 22%

## O=C1/C(=C/C=C/c2ccco2)SC(=S)N1C1CCCCC1
HCT-15 colon
  growth: 79.2%
HT29 colon
  growth: 85.3%
SNB-75 CNS
  growth: 103%
SNB-19 CNS
  growth: 93.9%
U251 CNS
  growth: 84%
PC-3 prostate
  growth: 92.9%
SK-MEL-5 melanoma
  growth: 58.4%
UACC-62 melanoma
  growth: 56.7%
LOX IMVI melanoma
  growth: 103%
SK-MEL-28 melanoma
  growth: 72.5%
EKVX NSCLC
  growth: 93%
SN12C renal
  growth: 83.4%
UO-31 renal
  growth: 85.6%
TK-10 renal
  growth: 106%
ACHN renal
  growth: 96%
CAKI-1 renal
  growth: 93.1%
CCRF-CEM leukemia
  growth: 91.2%
MOLT-4 leukemia
  growth: 90.5%

## Cc1cc2ncc(-c3cc4ccccc4c(N4CCN(C)CC4)n3)nc2cc1C
HCT-15 colon
  growth: -69.7% (active)
HT29 colon
  growth: -60.4% (active)
SNB-75 CNS
  growth: 56.1%
SNB-19 CNS
  growth: 73%
U251 CNS
  growth: -30.9% (active)
PC-3 prostate
  growth: 57.5%
SK-MEL-5 melanoma
  growth: 16.2%
UACC-62 melanoma
  growth: -46.6% (active)
LOX IMVI melanoma
  growth: -83.8% (active)
SK-MEL-28 melanoma
  growth: -69.9% (active)
EKVX NSCLC
  growth: 73.8%
SN12C renal
  growth: 31.5%
UO-31 renal
  growth: 4.16% (active)
TK-10 renal
  growth: 67.2%
ACHN renal
  growth: -42.1% (active)
CAKI-1 renal
  growth: 30.2%
CCRF-CEM leukemia
  growth: 1.37% (active)
MOLT-4 leukemia
  growth: -8.83% (active)

## CCC(NC(c1cc2cccc3ccc4cccc1c4c32)c1nnnn1C(C)(C)C)C1CCCCC1 (centres undefined)
HCT-15 colon
  growth: 38.4%
HT29 colon
  growth: 69.4%
SNB-75 CNS
  growth: 75.6%
SNB-19 CNS
  growth: 68.9%
U251 CNS
  growth: 53.8%
PC-3 prostate
  growth: 45.8%
SK-MEL-5 melanoma
  growth: 6.39% (active)
UACC-62 melanoma
  growth: 49.6%
LOX IMVI melanoma
  growth: 47.6%
SK-MEL-28 melanoma
  growth: 80.3%
EKVX NSCLC
  growth: 92.1%
SN12C renal
  growth: 80.8%
UO-31 renal
  growth: 72.1%
TK-10 renal
  growth: 80.6%
ACHN renal
  growth: 54.5%
CAKI-1 renal
  growth: 63.1%
CCRF-CEM leukemia
  growth: 58.1%
MOLT-4 leukemia
  growth: 47.2%

## Nc1ccccc1NC(=O)c1ccc(NC(=O)C/C=C/c2cccnc2)cc1
HCT-15 colon
  growth: 30.2%
HT29 colon
  growth: 18.1%
SNB-75 CNS
  growth: 44.6%
SNB-19 CNS
  growth: 39.4%
U251 CNS
  growth: 21.5%
PC-3 prostate
  growth: 36.9%
SK-MEL-5 melanoma
  growth: 12.3%
UACC-62 melanoma
  growth: 15%
LOX IMVI melanoma
  growth: 20.3%
SK-MEL-2 melanoma
  growth: 15.5%
EKVX NSCLC
  growth: 61.3%
SN12C renal
  growth: 29.1%
UO-31 renal
  growth: 17.6%
TK-10 renal
  growth: 28.9%
ACHN renal
  growth: 47.1%
CAKI-1 renal
  growth: 45.1%
A498 renal
  growth: -16.4% (active)
CCRF-CEM leukemia
  growth: 22.5%
